The full data set covers some 7,900 targets. This sample favours those with a hit. About 0.6% of all pairs of compound and target were hits. A number with no mark means an inactive call.
How the values were obtained:
Assay in all cases: log2 fold change, soluble protein after heating vs DMSO (PISA); higher = thermal stabilisation; K562 cells, 10 uM, 30 min; active = over 0.2 and 3.5 SD of the protein, either way, in both replicates (recomputed)
[1] = compound: CC[C@@H]1C(=O)N(C)c2cnc(Nc3ccc(C(=O)NC4CCN(C)CC4)cc3OC)nc2N1C1CCCC1
In short: (§1)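 Quantification of soluble protein used TMTpro 16plex LC-MS/MS, with channel sums equalised. Samples were the supernatant after 21,000xg for 90 min of pooled aliquots from K562 cells (2×10^6 cells/mL) treated with 10 μM compound for 30 min, heated for 3 min over 48°C-58°C, and extracted in PBS with 0.5% NP-40 at 4°C. Values, from duplicates, describe thermal stability against control samples on a log2 fold-change scale.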

volasertib = compound: CC[C@@H]1C(=O)N(C)c2cnc(Nc3ccc(C(=O)N[C@H]4CC[C@H](N5CCN(CC6CC6)CC5)CC4)cc3OC)nc2N1C(C)C [volasertib]
In short: as §1

[2] = compound: CC[C@H](C)N1C=C(C2=C(C=C(C=C21)C3=CN=C(C=C3)N4CCNCC4)C(=O)NCC5=C(C=C(NC5=O)C)C)C
In short: as §1

epoxomicin = compound: CC[C@H](C)[C@@H](C(=O)N[C@@H]([C@@H](C)O)C(=O)N[C@@H](CC(C)C)C(=O)[C@]1(CO1)C)NC(=O)[C@H]([C@@H](C)CC)N(C)C(=O)C [epoxomicin]
In short: as §1

[3] = compound: CCn1c(C(=O)N(C2CC2)C2CC2)cc2c3c(ncn3C)c(Nc3cc(C)n(C)n3)nc21
In short: as §1

[4] = compound: CCn1cc(-c2ccnc3[nH]c(-c4cccc(CN(C)C)c4)cc23)c(-c2ccc(NC(=O)N(C)C)cc2)n1
In short: as §1

[5] = compound: CN(C)CC(=O)Nc1ccc2[nH]c(=O)c3ccccc3c2c1
In short: as §1

rosiglitazone = compound: CN(CCOC1=CC=C(C=C1)C[C@H]2C(=O)NC(=O)S2)C3=CC=CC=N3 (racemic) [rosiglitazone]
In short: as §1

[6] = compound: CN1C2=C(C3=C1C(=O)N(N=C3)CC4=CC(=CC=C4)N)SC(=C2)S(=O)C
In short: as §1

[7] = compound: CN1CCC(CNc2ccc3ncc(-c4cccc(OC(F)(F)F)c4)n3n2)CC1
In short: as §1

PIP4K2A (UniProt P48426)
Chain of UniProt P48426 (P48426 whole entry, looked up): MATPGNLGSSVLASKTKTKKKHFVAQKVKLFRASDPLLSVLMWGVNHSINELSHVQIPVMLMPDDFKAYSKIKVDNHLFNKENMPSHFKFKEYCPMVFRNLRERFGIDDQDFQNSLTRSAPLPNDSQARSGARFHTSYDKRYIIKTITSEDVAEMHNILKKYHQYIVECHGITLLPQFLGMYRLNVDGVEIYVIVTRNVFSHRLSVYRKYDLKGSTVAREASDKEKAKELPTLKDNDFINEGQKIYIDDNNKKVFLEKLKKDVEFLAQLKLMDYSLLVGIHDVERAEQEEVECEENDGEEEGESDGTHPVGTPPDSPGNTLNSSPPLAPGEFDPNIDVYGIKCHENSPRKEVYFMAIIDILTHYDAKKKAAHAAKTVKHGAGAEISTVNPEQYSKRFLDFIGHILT
log2 fold change [1]: 0.602 (active) | log2 fold change (volasertib): 0.768 (active) | log2 fold change [2]: -0.055 | log2 fold change (epoxomicin): 0.018 | log2 fold change [3]: -0.049 | log2 fold change [4]: -0.052 | log2 fold change [5]: -0.021 | log2 fold change (rosiglitazone): -0.009 | log2 fold change [6]: 0.04 | log2 fold change [7]: 0.114

PUM1 isoform 3 (UniProt Q14671)
log2 fold change [1]: -0.075 | log2 fold change (volasertib): -0.302 (active) | log2 fold change [2]: 0.036 | log2 fold change (epoxomicin): 0.023 | log2 fold change [3]: -0.007 | log2 fold change [4]: -0.018 | log2 fold change [5]: 0.015 | log2 fold change (rosiglitazone): 0.033 | log2 fold change [6]: 0.044 | log2 fold change [7]: -0.123

PIK3CB (UniProt P42338)
Chain of UniProt P42338 (P42338 whole entry, looked up): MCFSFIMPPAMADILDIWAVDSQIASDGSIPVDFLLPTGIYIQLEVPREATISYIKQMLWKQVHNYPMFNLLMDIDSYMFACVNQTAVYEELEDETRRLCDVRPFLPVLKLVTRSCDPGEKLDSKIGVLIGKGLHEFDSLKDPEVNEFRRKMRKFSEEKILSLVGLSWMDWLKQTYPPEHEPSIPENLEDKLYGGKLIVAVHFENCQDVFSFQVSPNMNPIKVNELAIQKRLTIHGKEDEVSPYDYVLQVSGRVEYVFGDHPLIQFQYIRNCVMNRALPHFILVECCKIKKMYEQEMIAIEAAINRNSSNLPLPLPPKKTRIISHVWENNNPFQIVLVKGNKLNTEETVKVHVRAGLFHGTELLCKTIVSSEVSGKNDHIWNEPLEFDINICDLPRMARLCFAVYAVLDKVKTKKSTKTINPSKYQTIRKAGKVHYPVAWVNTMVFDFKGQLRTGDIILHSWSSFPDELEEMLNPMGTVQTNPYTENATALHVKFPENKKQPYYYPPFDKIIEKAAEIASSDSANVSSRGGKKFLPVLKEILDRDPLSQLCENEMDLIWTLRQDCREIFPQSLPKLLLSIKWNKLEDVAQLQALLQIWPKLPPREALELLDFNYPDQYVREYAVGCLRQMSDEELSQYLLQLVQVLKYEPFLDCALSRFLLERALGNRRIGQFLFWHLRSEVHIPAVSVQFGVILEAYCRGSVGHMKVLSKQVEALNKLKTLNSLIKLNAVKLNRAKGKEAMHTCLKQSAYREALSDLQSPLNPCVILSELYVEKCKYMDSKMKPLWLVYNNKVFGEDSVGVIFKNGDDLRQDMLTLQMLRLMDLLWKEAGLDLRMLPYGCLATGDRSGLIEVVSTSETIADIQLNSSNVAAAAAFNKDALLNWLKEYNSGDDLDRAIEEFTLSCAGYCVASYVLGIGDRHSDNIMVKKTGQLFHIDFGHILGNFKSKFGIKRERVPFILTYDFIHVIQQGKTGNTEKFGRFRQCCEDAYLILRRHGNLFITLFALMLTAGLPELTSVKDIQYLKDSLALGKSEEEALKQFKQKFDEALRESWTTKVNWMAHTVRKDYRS
log2 fold change [1]: 0.017 | log2 fold change (volasertib): -0.224 (active) | log2 fold change [2]: 0.082 | log2 fold change (epoxomicin): 0.033 | log2 fold change [3]: -0.01 | log2 fold change [4]: -0.071 | log2 fold change [5]: 0.008 | log2 fold change (rosiglitazone): 0.078 | log2 fold change [6]: 0.003 | log2 fold change [7]: 0.175

PSMC3 (UniProt P17980)
log2 fold change [1]: 0.032 | log2 fold change (volasertib): 0.179 | log2 fold change [2]: -0.021 | log2 fold change (epoxomicin): -0.319 (active) | log2 fold change [3]: -0.028 | log2 fold change [4]: 0.079 | log2 fold change [5]: -0.031 | log2 fold change (rosiglitazone): -0.038 | log2 fold change [6]: 0.021 | log2 fold change [7]: 0.018

PLIN2 (UniProt Q99541)
Chain of UniProt Q99541 (Q99541 whole entry, looked up): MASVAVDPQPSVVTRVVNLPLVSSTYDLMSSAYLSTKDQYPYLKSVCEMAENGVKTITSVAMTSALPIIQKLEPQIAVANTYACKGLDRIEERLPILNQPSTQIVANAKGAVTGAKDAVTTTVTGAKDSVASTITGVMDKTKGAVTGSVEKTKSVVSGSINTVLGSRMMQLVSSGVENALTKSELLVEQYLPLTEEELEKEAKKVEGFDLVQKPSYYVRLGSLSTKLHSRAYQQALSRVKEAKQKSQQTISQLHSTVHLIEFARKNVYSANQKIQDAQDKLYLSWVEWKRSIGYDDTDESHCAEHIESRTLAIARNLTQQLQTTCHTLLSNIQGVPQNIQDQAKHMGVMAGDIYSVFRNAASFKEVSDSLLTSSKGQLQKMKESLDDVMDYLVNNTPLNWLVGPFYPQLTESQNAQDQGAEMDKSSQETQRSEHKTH
log2 fold change [1]: -0.173 | log2 fold change (volasertib): -0.259 | log2 fold change [2]: -0.102 | log2 fold change (epoxomicin): 0.153 | log2 fold change [3]: -0.008 | log2 fold change [4]: -0.01 | log2 fold change [5]: 0.013 | log2 fold change (rosiglitazone): -0.033 | log2 fold change [6]: 0 | log2 fold change [7]: -0.699 (active)

PRMT3 (UniProt O60678)
log2 fold change [1]: -0.126 | log2 fold change (volasertib): -0.411 (active) | log2 fold change [2]: 0.039 | log2 fold change (epoxomicin): 0.033 | log2 fold change [3]: 0.005 | log2 fold change [4]: -0.093 | log2 fold change [5]: 0.039 | log2 fold change (rosiglitazone): 0.077 | log2 fold change [6]: -0.008 | log2 fold change [7]: -0.953 (active)

PPT2 isoform 3 (UniProt Q9UMR5)
log2 fold change [1]: -0.57 (active) | log2 fold change (volasertib): -0.87 (active) | log2 fold change [2]: -0.006 | log2 fold change (epoxomicin): -0.021 | log2 fold change [3]: 0.005 | log2 fold change [4]: 0.206 | log2 fold change [5]: -0.068 | log2 fold change (rosiglitazone): 0.048 | log2 fold change [6]: -0.051 | log2 fold change [7]: -0.682 (active)

PRPF38B (UniProt Q5VTL8)
Chain of UniProt Q5VTL8 (Q5VTL8 whole entry, looked up): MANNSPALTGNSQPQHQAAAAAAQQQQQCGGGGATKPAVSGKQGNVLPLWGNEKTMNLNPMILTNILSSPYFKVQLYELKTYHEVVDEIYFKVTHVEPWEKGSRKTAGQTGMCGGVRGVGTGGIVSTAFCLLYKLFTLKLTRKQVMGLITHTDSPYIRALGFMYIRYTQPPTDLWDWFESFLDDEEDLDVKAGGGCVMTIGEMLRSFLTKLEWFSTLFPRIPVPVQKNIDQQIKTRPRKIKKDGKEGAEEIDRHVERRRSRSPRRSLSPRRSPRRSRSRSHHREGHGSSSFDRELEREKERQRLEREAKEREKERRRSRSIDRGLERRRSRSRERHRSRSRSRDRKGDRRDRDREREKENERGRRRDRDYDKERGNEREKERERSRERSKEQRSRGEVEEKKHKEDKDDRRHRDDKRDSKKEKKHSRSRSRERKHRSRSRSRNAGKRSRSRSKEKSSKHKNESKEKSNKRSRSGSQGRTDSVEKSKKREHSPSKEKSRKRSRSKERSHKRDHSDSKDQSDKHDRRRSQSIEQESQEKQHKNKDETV
log2 fold change [1]: -0.152 | log2 fold change (volasertib): -0.231 | log2 fold change [2]: 0.015 | log2 fold change (epoxomicin): -0.002 | log2 fold change [3]: -0.012 | log2 fold change [4]: -0.02 | log2 fold change [5]: -0.01 | log2 fold change (rosiglitazone): 0.009 | log2 fold change [6]: 0.018 | log2 fold change [7]: -0.073

PRPSAP2 (UniProt O60256)
log2 fold change [1]: 0.07 | log2 fold change (volasertib): 0.056 | log2 fold change [2]: -0.043 | log2 fold change (epoxomicin): -0.008 | log2 fold change [3]: -0.013 | log2 fold change [4]: -0.088 | log2 fold change [5]: -0.02 | log2 fold change (rosiglitazone): 0.008 | log2 fold change [6]: -0.041 | log2 fold change [7]: 0.159

PEX7 (UniProt O00628)
Chain of UniProt O00628 (O00628 whole entry, looked up): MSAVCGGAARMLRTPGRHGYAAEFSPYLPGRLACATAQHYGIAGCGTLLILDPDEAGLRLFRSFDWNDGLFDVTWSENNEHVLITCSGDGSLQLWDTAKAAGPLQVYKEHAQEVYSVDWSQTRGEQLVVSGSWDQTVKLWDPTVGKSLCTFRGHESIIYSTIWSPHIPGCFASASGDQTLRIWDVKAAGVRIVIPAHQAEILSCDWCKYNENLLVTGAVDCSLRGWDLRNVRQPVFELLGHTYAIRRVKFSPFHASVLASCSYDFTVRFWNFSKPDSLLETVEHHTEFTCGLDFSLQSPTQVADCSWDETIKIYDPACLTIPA
log2 fold change [1]: 0.038 | log2 fold change (volasertib): 0.005 | log2 fold change [2]: -0.027 | log2 fold change (epoxomicin): 0.075 | log2 fold change [3]: -0.044 | log2 fold change [4]: -0.01 | log2 fold change [5]: 0.091 | log2 fold change (rosiglitazone): -0.045 | log2 fold change [6]: -0.067 | log2 fold change [7]: 0.023

PIP4K2B (UniProt P78356)
Chain of UniProt P78356 (P78356 whole entry, looked up): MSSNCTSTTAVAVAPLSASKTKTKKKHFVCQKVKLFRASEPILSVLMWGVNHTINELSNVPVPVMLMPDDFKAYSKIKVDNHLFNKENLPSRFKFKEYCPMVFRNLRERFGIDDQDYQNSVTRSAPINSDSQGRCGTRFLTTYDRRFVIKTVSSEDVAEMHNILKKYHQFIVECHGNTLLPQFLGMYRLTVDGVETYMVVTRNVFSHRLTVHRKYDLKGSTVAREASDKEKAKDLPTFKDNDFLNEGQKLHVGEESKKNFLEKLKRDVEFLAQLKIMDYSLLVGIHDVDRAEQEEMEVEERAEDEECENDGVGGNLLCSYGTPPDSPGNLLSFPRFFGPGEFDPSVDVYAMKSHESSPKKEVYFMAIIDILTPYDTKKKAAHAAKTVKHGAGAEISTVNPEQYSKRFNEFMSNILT
log2 fold change [1]: 0.573 (active) | log2 fold change (volasertib): 0.776 (active) | log2 fold change [2]: -0.089 | log2 fold change (epoxomicin): 0.015 | log2 fold change [3]: -0.036 | log2 fold change [4]: -0.054 | log2 fold change [5]: 0.029 | log2 fold change (rosiglitazone): 0.005 | log2 fold change [6]: 0.172 | log2 fold change [7]: 0.231

PDS5A (UniProt Q29RF7)
Chain of UniProt Q29RF7 (Q29RF7 whole entry, looked up): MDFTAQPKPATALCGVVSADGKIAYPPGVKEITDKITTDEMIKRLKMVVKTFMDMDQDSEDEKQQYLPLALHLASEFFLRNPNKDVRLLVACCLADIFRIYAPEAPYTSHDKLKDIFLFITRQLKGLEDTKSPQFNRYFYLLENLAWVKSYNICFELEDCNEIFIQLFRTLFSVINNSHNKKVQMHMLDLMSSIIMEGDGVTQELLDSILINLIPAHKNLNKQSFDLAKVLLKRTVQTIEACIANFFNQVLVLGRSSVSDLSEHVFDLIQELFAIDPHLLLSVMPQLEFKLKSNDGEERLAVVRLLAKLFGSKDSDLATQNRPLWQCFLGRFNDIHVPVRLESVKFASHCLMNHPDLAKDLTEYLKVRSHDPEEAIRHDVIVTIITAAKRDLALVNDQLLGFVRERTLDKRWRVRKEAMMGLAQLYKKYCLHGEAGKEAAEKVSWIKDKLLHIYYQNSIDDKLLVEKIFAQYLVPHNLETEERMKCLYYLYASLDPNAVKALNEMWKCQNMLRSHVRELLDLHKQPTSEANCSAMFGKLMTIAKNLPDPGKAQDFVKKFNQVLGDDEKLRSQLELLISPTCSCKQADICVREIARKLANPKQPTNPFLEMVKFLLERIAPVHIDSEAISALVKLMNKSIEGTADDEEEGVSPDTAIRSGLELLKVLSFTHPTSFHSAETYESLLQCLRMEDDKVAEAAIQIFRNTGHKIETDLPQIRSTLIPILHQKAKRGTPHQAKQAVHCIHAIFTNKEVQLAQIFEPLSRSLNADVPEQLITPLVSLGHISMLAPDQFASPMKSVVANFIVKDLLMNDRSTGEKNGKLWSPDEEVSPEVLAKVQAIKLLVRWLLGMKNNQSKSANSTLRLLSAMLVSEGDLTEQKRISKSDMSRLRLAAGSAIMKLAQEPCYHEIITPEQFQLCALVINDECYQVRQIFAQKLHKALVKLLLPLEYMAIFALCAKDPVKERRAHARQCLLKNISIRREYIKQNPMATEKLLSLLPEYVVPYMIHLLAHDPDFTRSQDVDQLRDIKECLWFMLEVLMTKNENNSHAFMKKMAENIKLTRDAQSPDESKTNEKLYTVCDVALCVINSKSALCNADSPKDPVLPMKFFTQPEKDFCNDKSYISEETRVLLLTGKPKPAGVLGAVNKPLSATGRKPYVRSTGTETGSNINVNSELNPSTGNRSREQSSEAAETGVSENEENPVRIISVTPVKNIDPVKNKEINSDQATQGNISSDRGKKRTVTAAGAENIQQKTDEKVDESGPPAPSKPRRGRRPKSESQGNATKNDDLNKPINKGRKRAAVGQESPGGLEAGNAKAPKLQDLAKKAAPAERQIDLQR
log2 fold change [1]: -0.213 | log2 fold change (volasertib): -0.447 | log2 fold change [2]: 0.137 | log2 fold change (epoxomicin): 0.29 | log2 fold change [3]: -0.086 | log2 fold change [4]: 0.012 | log2 fold change [5]: -0.107 | log2 fold change (rosiglitazone): 0.246 | log2 fold change [6]: 0.042 | log2 fold change [7]: -0.203

PDPK1 (UniProt O15530)
log2 fold change [1]: -0.136 | log2 fold change (volasertib): -0.232 | log2 fold change [2]: 0.034 | log2 fold change (epoxomicin): 0.055 | log2 fold change [3]: -0.035 | log2 fold change [4]: -0.05 | log2 fold change [5]: 0.034 | log2 fold change (rosiglitazone): 0.064 | log2 fold change [6]: -0.008 | log2 fold change [7]: -0.275

PNPLA2 (UniProt Q96AD5)
Chain of UniProt Q96AD5 (Q96AD5 whole entry, looked up): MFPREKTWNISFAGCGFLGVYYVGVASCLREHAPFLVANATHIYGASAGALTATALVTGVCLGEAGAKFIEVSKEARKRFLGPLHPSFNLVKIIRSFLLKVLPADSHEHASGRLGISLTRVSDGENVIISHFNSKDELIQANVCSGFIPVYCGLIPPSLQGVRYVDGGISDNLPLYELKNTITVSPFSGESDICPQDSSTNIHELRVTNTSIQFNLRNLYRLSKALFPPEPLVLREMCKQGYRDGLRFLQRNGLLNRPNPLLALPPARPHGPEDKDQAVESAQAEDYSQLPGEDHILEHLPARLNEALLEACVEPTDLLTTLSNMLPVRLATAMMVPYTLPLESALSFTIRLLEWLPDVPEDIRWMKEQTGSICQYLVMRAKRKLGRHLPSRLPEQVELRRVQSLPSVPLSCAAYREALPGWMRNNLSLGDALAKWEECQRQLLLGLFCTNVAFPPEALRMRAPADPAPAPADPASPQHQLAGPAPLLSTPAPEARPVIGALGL
log2 fold change [1]: 0.11 | log2 fold change (volasertib): 0.126 | log2 fold change [2]: 0.015 | log2 fold change (epoxomicin): -0.041 | log2 fold change [3]: 0.013 | log2 fold change [4]: 0.156 | log2 fold change [5]: -0.044 | log2 fold change (rosiglitazone): -0.155 | log2 fold change [6]: -0.025 | log2 fold change [7]: -0.068

PSMD12 (UniProt O00232)
log2 fold change [1]: 0.03 | log2 fold change (volasertib): 0.158 | log2 fold change [2]: 0.02 | log2 fold change (epoxomicin): -0.278 | log2 fold change [3]: -0.008 | log2 fold change [4]: 0.017 | log2 fold change [5]: -0.007 | log2 fold change (rosiglitazone): -0.038 | log2 fold change [6]: 0.01 | log2 fold change [7]: 0.062
